Assay outcomes as filed in PubChem BioAssay.
This is a sample that favours compounds with a hit; in the whole collection about 3.2% have one here.
Rce1 inhib = blocks yeast Ras-converting enzyme | calls only | 0.27% of 290,000 active | AID 2563 | yeast membranes, quenched prenylated peptide cleavage fluorescence | Q03530;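 active = fall in fluorescence gain of 50% or more versus controls, with final raw signal at or below 3038400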
ANO1 block = inhibitors of mouse TMEM16A calcium-activated chloride channel; Q8BHY3; HEK293 TMEM16A/YFP iodide influx fluorescence, ionomycin; normalized B-score (activity score, 25-100; higher = stronger inhibition) at 10 µM; 1.2% of 310,000 active;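 active = ratio plate-corrected score three or more library SD toward inhibition, starting fluorescence score within five deviations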;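 note: score derived from kinetic fluorescence span divided by baseline fluorescence per well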
CHT PAM = allosterically activates the human high affinity choline transporter; Q9GZV3; CHT-expressing cells, membrane potential dye, choline EC20; stronger effect = higher value; LV-AA mutant CHT in HEK293 cells; B-score at 10 µM; 0.49% of 310,000 active; AID 488977;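 active = initial fluorescence not abnormally high and integrated response B-score, plate-corrected, over 3 SD above library mean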
CHT block = human CHT choline transport inhibition; Q9GZV3; CHT-expressing cells, membrane potential dye, choline response; stronger effect = lower value; B-score at 10 µM; 0.86% of 310,000 active;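 active = B-score over 3 SD under the library average, and starting fluorescence ratio not unusually high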;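 note: choline stimulus applied at its EC90 after an EC20 pre-addition; B-score computed on integrated fluorescence ratio after choline addition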
Kir21 block = blocks the mouse Kir2.1 inward-rectifier potassium channel. P35561. HEK293-Kir2.1, FluxOR thallium flux fluorescence; stronger effect = lower value. B-score at 10 µM. 0.85% of 310,000 active;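 active = fluorescence ratio B-score at or below minus 3 SD of library scores, with starting-brightness B-score within 2 SD, cut at about -4.2 in these data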;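 note: channel flux triggered by added potassium and thallium sulfate stimulus; B-score of peak minus minimum fluorescence over baseline after thallium stimulus; more negative B-score means stronger Kir2.1 block with less thallium influx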
ANO1 activ = mouse TMEM16A channel activation, primary screen. 0.3% of 340,000 active. AID 623877. HEK293 TMEM16A/YFP-H148Q/I152L, iodide quench fluorescence; stronger effect = lower value. Q8BHY3. B-score at 10 µM;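 active = fluorescence-ratio B-score plate-corrected deviation score at least 3 library SD below zero, with starting fluorescence score within 5 deviations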;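 note: channel opened by trigger with iodide after compound preincubation; score built on the fluorescence ratio of max minus min over baseline; more negative score means more quench and so TMEM16A activation or potentiation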
TMEM16A reconf = re-confirmation of mouse TMEM16A chloride channel inhibitors; shares compounds with ANO1 block; HEK293 TMEM16A/YFP-H148Q, iodide quench fluorescence; ionomycin added to raise cell calcium; inhibition, % at 10 µM; 39% of 2,300 active; AID 652189;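 active = mean duplicate percent inhibition, scaled so buffer wells are 0 and the reference blocker 100, over three buffer SD above buffer mean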
TMEM16A Ca cntr = counter-screen for TMEM16A inhibitors: effect on calcium mobilization | shares compounds with ANO1 block | TMEM16A/YFP HEK293, Fluo4 calcium mobilization | 2% of 2,300 active | AID 652231 | calcium response (% of ionomycin), % at 10 µM;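 active = duplicate-averaged calcium signal over 20% of the ionomycin maximum, relative to buffer baseline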;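 note: each well's signal is peak minus trough fluorescence divided by its pre-addition baseline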
Parental YFP cnt = parental YFP-HEK293 iodide quench counter-screen activity; AID 652233; shares compounds with ANO1 block; ionomycin; YFP ratio F(max-min)/F0 at 10 µM; 2,300 tested, under 10 active;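 active = yellow fluorescent protein signal ratio exceeding the buffer control mean by over 5 SD of those controls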;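 note: ratio is mean of duplicate wells from kinetic YFP trace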
ClC-1 rat inh = selectivity of TMEM16A inhibitors: inhibition of rat ClC-1 chloride channel; AID 652236; 2,300 tested, under 10 active; ratio percent, % at 10 µM; shares compounds with ANO1 block; CHO ClC-1-YFP, iodide influx fluorescence quench; iodide control reads 0, buffer control 100;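 active = duplicate-mean ratio percent above the mean of iodide-only control wells, which defines zero, plus 5 of their SD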;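 note: higher percent means stronger block of ClC-1 iodide influx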
Hits are given with their value; . = inactive; / = no result shown.

SMILES	Rce1 inhib	ANO1 block	CHT PAM	CHT block	Kir21 block	ANO1 activ	TMEM16A reconf	TMEM16A Ca cntr	Parental YFP cnt	ClC-1 rat inh
O=C(CCN1CCOCC1)Nc1ccccc1	.	100	.	.	.	.	.	.	.	.
Cc1cc(OCC(=O)Nc2ccncc2)ccc1Br	.	100	.	.	.	.	.	.	.	.
O=C(CNC(=O)c1ccco1)NNC(=O)c1n[nH]c(=O)c2ccccc12	/	/	/	/	/	.	/	/	/	/
Cc1ccccc1OCc1nc(-c2ccc(NC(=O)c3ccco3)cc2)no1	.	25	.	.	.	.	.	.	.	.
c1ccc2c(c1)OCC(CNc1ncnc3sccc13)O2 (configuration not stated)	.	25	.	.	.	.	.	.	.	.
COc1cc(NS(=O)(=O)c2ccc(C)cc2C)cc(OC)c1OC	.	100	.	.	.	.	28%	.	.	.
CC(C)OC(=O)C1C2C=CC3(CN(Cc4cccs4)C(=O)C13)O2 (configuration not stated)	.	100	.	.	.	.	.	.	.	.
Cc1cc(=O)oc2cc(OCC(=O)OCC(=O)N3CCc4ccccc43)ccc12	.	25	.	.	.	.	.	.	.	.
O=C(CCc1ccccc1)Nc1ccccc1F	.	100	.	.	.	.	.	.	.	.
COc1ccccc1-c1c(C)nn2c(N3CCCCCC3)cc(C)nc12	.	100	.	.	.	.	34%	.	.	.
Cc1cccn2c(CNC3CCCc4ccccc43)c(C(=O)N3CCOCC3)nc12 (configuration not stated)	.	.	.	.	.	.	/	/	/	/
COc1ccc([C@H]2CC(=O)C=C(c3cccc(CO)c3)C2)cc1	/	/	/	/	/	.	/	/	/	/
O=C(Nc1ccsc1C(=O)O)c1cccc(Oc2ccccc2)c1	.	100	.	.	.	.	52%	.	.	.
COc1cccc(C(=O)NC2CCN(C(=O)N3CCCCC3)CC2)c1	.	25	.	.	.	.	.	.	.	.
CCN1CCN(CC(O)COC(C)C)CC1 (configuration not stated)	.	25	.	.	.	.	.	.	.	.
Cc1cc(N2CCN(c3ccccc3)CC2)nc2ccccc12	.	.	.	.	.	.	/	/	/	/
Brc1ccc(-c2ccc(/C=N/Nc3nc4ccccc4[nH]3)o2)cc1	.	.	.	.	.	.	/	/	/	/
Cc1ccc[n+](CC(=O)Nc2cc(C(F)(F)F)ccc2Cl)c1	.	.	.	.	.	.	/	/	/	/
CC(OC(=O)CCc1nc2ccccc2c(=O)[nH]1)C(=O)c1ccc(C(C)(C)C)cc1 (configuration not stated)	.	100	.	.	.	.	28.0%	.	.	.
COc1cccc(CN(C)C(=O)CNC(=O)c2sc3ccccc3c2Cl)c1OC	.	25	.	.	.	.	.	.	.	.
COc1ccc(OC)c(S(=O)(=O)Nc2ccc(Oc3ccccc3)cc2)c1	.	25	.	.	.	.	.	.	.	.
C/C(=N\N(c1ccccc1)c1ccccc1)c1ccc(N)cc1	.	.	.	.	.	.	/	/	/	/
Cc1ccc2nc(SCn3nnc4ccccc4c3=O)[nH]c2c1	.	.	.	.	.	.	/	/	/	/
O=C(CCS(=O)(=O)c1ccc(Cl)cc1)Nc1nnc(-c2ccco2)o1	.	.	.	.	.	.	/	/	/	/
COc1ccc(CNC(=O)C2CCC(CNC(=O)[C@@H]3Cc4ccccc4CN3)CC2)cc1 (some centres not stated)	.	.	.	.	.	.	/	/	/	/
SMILES	Rce1 inhib	ANO1 block	CHT PAM	CHT block	Kir21 block	ANO1 activ	TMEM16A reconf	TMEM16A Ca cntr	Parental YFP cnt	ClC-1 rat inh
O=C(O)Cn1cnc2sc3c(c2c1=O)CCCC3	.	.	.	.	.	.	/	/	/	/
CCOC(OCC)P(=O)(c1ccccc1)c1ccccc1	.	.	.	.	.	.	.	.	.	.
COc1ccc(-c2nc3cc(C)ccn3c2NC(=O)c2ccccc2OC)cc1	.	.	.	.	.	.	/	/	/	/
CCc1nnc(NC(=O)C2Cc3ccccc3CN2S(=O)(=O)c2c(C)c(C)cc(C)c2C)s1 (configuration not stated)	.	25	.	.	.	.	.	.	.	.
O=C(Nc1ccc2oc(-c3ccccc3F)nc2c1)c1ccc2c(c1)OCCO2	.	100	.	.	.	.	17.0%	.	.	.
Cc1cc(C)nc(SCC(=O)Nc2ccc(N3CCOCC3)c(Cl)c2)n1	/	100	.	.	/	.	.	.	.	.
CCn1c(SCC(=O)Nc2ccc3c(c2)oc2ccccc23)nnc1-c1ccc(N)cc1	.	100	.	.	.	.	.	.	.	.
Cc1ccc(CSC2=NCCN2C(=O)c2ccc(S(=O)(=O)N(C)C)cc2)cc1	.	.	.	.	.	.	/	/	/	/
COC(=O)c1ccccc1NC(=O)CNc1cc(OC)c(OC)cc1C	.	25	.	.	.	.	.	.	.	.
O=C(O)COn1c(-c2ccccc2)nc2ccc([N+](=O)[O-])cc21	.	.	.	.	.	.	/	/	/	/
CCn1nc(C)c(CNC(=O)c2cc(COc3ccc(F)cc3Cl)on2)c1C	.	25	.	.	.	.	24.0%	.	.	.
O=C(NCc1cccc(Cl)c1)C1CCCN(c2ncnc3c2nc2n3CCCCC2)C1 (configuration not stated)	.	.	.	.	.	.	/	/	/	/
COc1ccc(C(=O)Nc2cc([N+](=O)[O-])ccc2N2CCN(C)CC2)cc1	.	.	.	.	.	.	/	/	/	/
O=C(O)c1ccccc1NC(=O)C1CCCO1 (configuration not stated)	.	.	.	.	.	.	/	/	/	/
C=CCC1C=C(Cc2ccccc2)CC(CC=C)N1 (configuration not stated)	.	.	.	.	.	.	/	/	/	/
COc1ccc(CNC(=O)c2ccc(N3CCCC3=O)cc2)cc1	.	100	.	.	.	.	.	.	.	.
O=C(NCc1ccco1)c1cc(S(=O)(=O)N2CCCc3ccccc32)ccc1Cl	.	.	.	.	.	.	/	/	/	/
Cc1ccc(CNC(=O)CCNS(=O)(=O)c2cccc3nsnc23)cc1	.	100	.	.	.	.	.	.	.	.
CCOC(=O)c1ccc2c(c1)N(CC(=O)N1CCCC1)C(=O)C(C)(C)O2	/	.	.	.	.	.	/	/	/	/
